Compounds with a hit are over-represented: about 3.7% of the library has one in this group of screens.
tim10-1 inh: inhibits growth of tim10-1 mutant yeast; inhibition, % at 20 µM; S. cerevisiae tim10-1 ts strain growth, BacTiter-Glo, 24 h; 330,000 tested, 2.2% active;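 active = inhibition of at least 40%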;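 also: mutant grown at 25 °C; 0% = DMSO wells with yeast and 100% = wells holding no yeast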
Rce1 inhib: blocks yeast Ras-converting enzyme | Q03530 | calls only | AID 2563 | 290,000 tested, 0.27% active | yeast membranes, quenched prenylated peptide cleavage fluorescence;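 active = fall in fluorescence gain of 50% or more versus controls, with final raw signal at or below 3038400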;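 also: plate controls were neutral control wells for no effect and wells lacking membranes for full effect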
Target sequence (Q03530 whole entry, looked up): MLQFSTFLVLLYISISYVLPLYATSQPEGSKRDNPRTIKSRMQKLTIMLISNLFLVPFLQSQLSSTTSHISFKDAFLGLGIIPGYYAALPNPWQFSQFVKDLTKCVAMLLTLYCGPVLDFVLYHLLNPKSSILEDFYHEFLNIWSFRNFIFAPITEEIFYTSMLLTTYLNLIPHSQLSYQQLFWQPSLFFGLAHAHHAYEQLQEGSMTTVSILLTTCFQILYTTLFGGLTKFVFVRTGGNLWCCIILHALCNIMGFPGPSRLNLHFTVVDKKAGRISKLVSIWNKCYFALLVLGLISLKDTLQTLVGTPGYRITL
tim23-1 inh: growth inhibitors of tim23-1 mutant yeast | S. cerevisiae tim23-1 growth, BacTiter-Glo luminescence, 24 h | inhibition, % at 20 µM | 330,000 tested, 1.3% active;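 active = growth inhibition of the mutant yeast at or above 50%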;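 also: temperature-sensitive mutant grown at 25 °C; plate controls were DMSO-treated mutant yeast for no effect and medium wells lacking yeast for full effect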
PfHsp90 yeast 2: reduces growth (ATP signal) of yeast expressing P. falciparum Hsp90. S. cerevisiae expressing PfHsp90, BacTiter-Glo ATP, 48 h; yeast lacking PDR1 and PDR3 efflux regulators. inhibition, % at 9.4 µM. 310,000 tested, 0.32% active;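 active = every replicate shows inhibition above about 80%, whatever the replicate mean, limit read from the data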;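 also: 0% = DMSO neutral controls and 100% = 20 µM radicicol positive controls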
TIM10 inh: TIM10 yeast growth inhibition; S. cerevisiae TIM10 strain growth, BacTiter-Glo luminescence, 24 h; inhibition, % at 10 µM; 330,000 tested, 1.4% active; AID 463195;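 active = inhibition of 40% or more at the single tested concentration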;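 also: wild-type TIM10 isogenic control strain grown at permissive 25 °C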
TIM10 conf: confirmation of TIM10 yeast growth inhibitors. inhibition, % at 10 µM. AID 463215. 4,600 tested, 63% active. S. cerevisiae tim10 strain growth, BacTiter-Glo luminescence, 24 h. shares compounds with TIM10 inh;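 active = inhibition of yeast growth at or above a set limit in either of two replicates at 10 µM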;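 also: this counterscreen used the strain with wild-type TIM10; 0% = yeast with DMSO and 100% = medium wells lacking yeast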
Numbers without * were called inactive; i = inactive; / = no result shown.

SMILES	tim10-1 inh	Rce1 inhib	tim23-1 inh	PfHsp90 yeast 2	TIM10 inh	TIM10 conf
c1ccc(Cn2c(-c3ccco3)nc3nc4ccccc4nc32)cc1	35	i	27	-4	43*	-21
COc1ccc(-n2nnc3c(SC(C(C)=O)C(=O)N(C)C)ncnc32)cc1 (stereo not given)	14	i	5	12	12	/
O=C(Cn1ccc2ccccc2c1=O)N1CCN(c2cccc(Cl)c2)CC1	-40	i	-14	-20	54*	-38
CNc1ncc(C(=O)c2ccc(Cl)c(Cl)c2)s1	37	i	47	-44	55*	30
Cc1occc1C(=O)N/N=C/c1ccc(OCc2ccccc2)cc1	-10	i	17	8	5	/
COC(=O)/C=C1\NC(=O)C(C)S1 (stereo not given)	-4	i	11	-5	-1	/
Cc1c(O)ccc2c3c(c(=O)oc12)CCCC3	30	/	31	13	41*	31*
COc1ccc(NC(=S)NCCc2ccc(Cl)cc2)c(OC)c1	36	i	47	2	41*	-35
O=C(CCc1ccccc1)NNC(=S)NC(=O)c1ccccc1	-40	i	-7	-22	13	/
COc1ccccc1/C=C(/NC(=O)c1ccc(Cl)cc1Cl)C(=O)O	22	i	18	-43	-1	/
CC(=O)Nc1sc2c(c1-c1nc3ccccc3s1)CN(C(C)C)CC2	12	/	43	-6	65*	19
CC1CCC2(CC1)NC(=O)N(CC(=O)NCCc1ccc(F)cc1)C2=O (stereo not given)	-12	/	-2	-14	68*	-9
O=C(COc1cccc(OC(F)F)c1)Nc1ccc(SC(F)F)cc1	38	i	44	3	50*	39*
CC(C)N1CCc2c(sc(NC(=O)c3nc4ccccc4s3)c2C(N)=O)C1	-11	i	42	-2	44*	22
CCCc1cc(C(=O)N2CCN(c3ccccc3C)CC2)cs1	32	i	34	/	40*	36*
O=C(Cn1cnc2c(oc3ccccc32)c1=O)c1ccccc1	16	i	42	/	49*	29
COc1ccc2[nH]c3c(c2c1)CCNC3C1CC=C(C)CC1 (stereo not given)	-23	i	-14	-2	-12	/
CC1CCCC(NC(=O)COC(=O)c2ccc([N+](=O)[O-])s2)C1C (stereo not given)	-7	/	-21	3	62*	61*
Cc1cccnc1NC(=O)c1ccc([N+](=O)[O-])o1	17	i	27	10	9	/
O=C(COc1ccc(Cl)cc1Cl)NNC(=S)Nc1ccc(F)cc1	38	i	41	4	45*	38*
O=C(Nc1ccc(NC(=O)c2ccco2)c(Cl)c1)c1ccccc1	-49	i	-9	6	-7	/
Cc1ccc(S(=O)(=O)N2CCCCC2)cc1C(=O)NCCN1CCOCC1	8	/	10	/	7	/
CCc1ccc(N(CC(=O)NC2CCCC2)C(=O)CCC(=O)Nc2ccccn2)cc1	13	i	2	-14	3	/
O=C(NCCS(=O)(=O)c1ccc(Br)cc1)c1c(F)cccc1F	-10	i	-6	5	-15	/
O=C1NCCOC(=O)[C@H](Cc2ccc(F)cc2)C/C=C\C[C@H]1CC(=O)N(CCO)Cc1ccccc1	-6	/	-9	0	47*	-5
SMILES	tim10-1 inh	Rce1 inhib	tim23-1 inh	PfHsp90 yeast 2	TIM10 inh	TIM10 conf
CCOc1ncccc1C(=O)Nc1ccc(C(=O)Nc2ccc(OC)cc2)cc1	-5	/	-6	-2	2	/
CCc1ccccc1NC(=S)N(Cc1cccs1)C1CCCC1	34	i	11	4	40*	15
O=C(/C=C/c1cccc([N+](=O)[O-])c1)Nc1cccc(NC(=O)c2ccco2)c1	19	i	13	1	9	/
O=C(COC(=O)c1ccc([N+](=O)[O-])s1)Nc1ncc(C(F)(F)F)cc1Cl	9	i	-12	1	65*	72*
CCOC(=O)C1CCN(C(=O)c2ccc3c(c2)NC(=O)/C(=C\c2ccc(C)cc2)S3)CC1	21	i	47	-2	41*	-4
S=C(NCc1ccco1)Nc1cc(-c2ccccc2)[nH]n1	33	i	41	/	40*	31
COc1ccc(/C=C(/C(=O)Nc2ccccc2C(=O)N2CCCC2)c2ccccc2)cc1	34	i	30	/	43*	28
Cc1cc(C)nc(NC(=O)Cc2ccc(Br)cc2)n1	17	i	6	/	-8	/
CCCCc1ccc(S(=O)(=O)N2CCC3(CC2)OCCO3)cc1	19	i	37	-3	24	/
Cc1ccc(Sc2ccc(NC(=O)CCl)cc2)c(C)c1	39	i	37	/	59*	43*
COc1ccc(/C=C/C(=O)c2ccc(Cl)cc2)c(OC)c1	28	i	26	14	44*	26
S=C(Nc1cccc(Br)c1)c1ccccc1	38	i	45	-7	43*	44*
O=C(Cn1cnc(S(=O)(=O)N2CCOCC2)c1)Nc1ccc(OC(F)(F)F)cc1	-5	i	10	-1	-1	/
Cn1c(N/N=C/c2cccs2)cc(=O)n(C)c1=O	7	i	-4	-1	-5	/
C=CCn1c(-c2ccc(OC)cc2)csc1=Nc1c(C)n(C)n(-c2ccccc2)c1=O	37	i	48	-25	42*	33*
CCCC(=O)NCc1ccncc1	5	i	-3	/	-10	/
CCCNC(=O)c1ccc2c(c1)ncn2-c1cc(C)cc(C)c1	27	i	38	-2	42*	22
O=C1Nc2cc3c(cc2C1=O)sc1ccccc13	22	i	0	/	50*	68*
Oc1ccc(F)cc1-c1cc(-c2ccc3c(c2)OCCO3)n[nH]1	3	i	-6	17	17	/
CC(=O)c1c(C)[nH]c(C(=O)COC(=O)c2cc(C)oc2C)c1C	19	/	31	/	20	/
COC(CN(C)C(=O)c1ccc(CS(=O)(=O)c2ccccc2C)o1)OC	0	i	13	-58	-7	/
CCOC(=O)/C(C#N)=C/c1cc(C)n(-c2ccccc2)c1C	-3	i	12	23	-16	/
O=C(CN1CCN(c2nc(-c3ccc(Cl)cc3)cs2)CC1)NCc1ccco1	20	i	23	/	42*	29*
COc1ccc(NC(=S)N(Cc2ccc(N(C)C)cc2)Cc2ccco2)cc1	36	i	37	-20	37	/
CC(C)(C)c1ccc(/C=C(\c2nc3ccccc3[nH]2)S(=O)(=O)c2ccccc2)cc1	26	i	46	-9	47*	33*

Source: PubChem BioAssay
